Sfp inh – Sfp phosphopantetheinyl transferase inhibition; Potency, µM, inactives show largest response in the series, negative = inhibition, usual class: inhibitors; AID 1490; Q9F4F7; Biochemical Sfp PPTase activity, qHTS; actives 3.5% (n = 310,000);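 also: the enzyme is Sfp with the accession as filed and its product quenches rhodamine fluorescence; 0% = enzyme reaction without inhibitor and -100% = no enzyme wells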
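Compounds were incubated with enzyme (final 15 nM) for 15 min at room temperature before substrate addition started the reaction. Fluorescence at 525 nm excitation, 598 nm emission was recorded immediately and after 30 minutes.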
Glioma ERSR ind – ER stress response induction in glioma; U87-MG GRP78 promoter luciferase reporter, 16 h; Potency, µM, for the others: at the highest dose activation, actives largely listed as activators; actives 0.02% (n = 420,000); AID 602332; also: series mostly up to about 76 µM; % of control where 0% means no effect; nearly all actives have a fitted effect of over 35% in size
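ERSR induction read as luciferase luminescence (Bright-Glo, 10 min at room temperature) in stably transfected human U87-MG glioma cells exposed to compounds for 16 h, using GRP78 as sensor.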
G9a block – inhibitors of human histone lysine methyltransferase G9a | Potency, µM (series often up to 102 µM), for inactives: at the top dose activity, negative = inhibition, hits mostly inhibitors | G9a H3K9 monomethylation, AlphaScreen, 2 h | AID 504332 | actives 8.8% (n = 350,000); also: % is scaled to controls: 0 for no effect and ±100 for the full control effect; nearly all actives have a fitted effect of over 75% in size
Target sequence (Q96KQ7 913-1193 limits assumed): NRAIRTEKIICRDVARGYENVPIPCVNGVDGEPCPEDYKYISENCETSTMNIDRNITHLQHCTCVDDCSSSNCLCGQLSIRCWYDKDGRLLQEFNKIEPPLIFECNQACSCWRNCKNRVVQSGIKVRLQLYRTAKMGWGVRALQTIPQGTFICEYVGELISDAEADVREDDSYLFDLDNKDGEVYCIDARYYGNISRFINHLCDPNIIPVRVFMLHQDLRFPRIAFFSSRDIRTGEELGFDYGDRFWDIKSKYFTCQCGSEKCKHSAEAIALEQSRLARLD
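Readings reflect AlphaScreen signal from monomethyl-H3K9 antibody detection. HMT at 20 nM; substrate b-H3K9 500 nM; cofactor SAM 20 uM; 2 h RT reaction; compounds tested as titrations in qHTS with 15 min preincubation.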
12-LOX inh – ALOX12 (human) lipoxygenase inhibition; P18054; purified 12hLO, xylenol orange hydroperoxide absorbance; Potency, µM (series often up to 108 µM), without a hit: at the highest dose activity change, negative = inhibition, most hits filed as inhibitors; actives 1.1% (n = 580,000); also: % is scaled to controls: 0 for no effect and ±100 for the full control effect
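Purified human 12hLO at 150 nM in 25 mM Hepes, 0.01% Triton X-100, pH 7.0, preincubated 15 min at room temperature with compound. Reaction started with 40 uM arachidonic acid, 30 min at room temperature. Hydroperoxide measured by Fe-xylenol orange, 573/405 nm absorbance ratio.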
VDR inh – vitamin D3 receptor (human) inhibition; Potency, µM, for the others: max response, negative = inhibition, most hits filed as inhibitors; P11473; VDR-SRC2-3 peptide fluorescence polarization, 2 h; actives 0.93% (n = 400,000); also: % is scaled to controls: 0 for no effect and ±100 for the full control effect
Target sequence (P11473 whole entry, looked up): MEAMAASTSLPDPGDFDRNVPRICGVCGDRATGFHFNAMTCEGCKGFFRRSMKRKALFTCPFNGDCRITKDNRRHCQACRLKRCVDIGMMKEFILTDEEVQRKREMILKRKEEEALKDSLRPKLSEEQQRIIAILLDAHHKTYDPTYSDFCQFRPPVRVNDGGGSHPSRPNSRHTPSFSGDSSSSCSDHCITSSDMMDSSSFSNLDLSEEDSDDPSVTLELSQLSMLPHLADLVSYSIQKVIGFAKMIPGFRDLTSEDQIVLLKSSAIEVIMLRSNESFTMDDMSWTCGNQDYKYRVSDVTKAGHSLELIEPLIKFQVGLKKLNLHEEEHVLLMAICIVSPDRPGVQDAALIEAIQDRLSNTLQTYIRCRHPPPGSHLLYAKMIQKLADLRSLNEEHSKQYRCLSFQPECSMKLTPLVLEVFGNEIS
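Two reagent solutions held at 4 deg C in the dark were dispensed, compounds pinned at 23 nl, and the mixture incubated 2 h at room temperature. Read-out: fluorescence polarization of VDR–SRC2-3 peptide binding.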
An asterisk follows results filed as active; ? = inconclusive; . = not tested or not shown; [ ] = another dose, or the depositor's remark. The entries come from a sample that favours hits as a whole. Calls follow the shape of the dose curve; as a rule, active = well fitted curve in the direction sought with a large enough effect; inconclusive = small, poorly fitted or top-dose-only effect, or another doubt; inactive = no such curve, though single readings can be large; an effect the other way counts as inactive or inconclusive. Potency is read from the fitted curve at half-maximal effect.

SMILES | Sfp inh | Glioma ERSR ind | G9a block | 12-LOX inh | VDR inh
N#Cc1nc(-c2ccc(COc3ccc(Cl)cc3)o2)oc1N1CCCCC1 | . | -3% | 3.2µM* | -8% | 0%
CSc1cccc(NC(=O)C(C)SC)c1 (configuration not stated) | . | . | . | -6% | .
CCCOc1ccc(OCCN2CCCC(C)C2)cc1 (configuration not stated) | -45% | -3% | 14µM* | ? | -4%
Cc1ccccc1NC(=O)CSC1=NS(=O)(=O)c2ccccc2N1Cc1ccccc1 | . | . | . | 17% | .
Cc1cccc(OC(=O)n2c(=S)oc3cc(Cl)ccc32)c1 | 1% | -2% | 2.8µM* | ? | 5%
Cc1nn(CC(=O)N2CCN(C34CC5CC(CC(C5)C3)C4)CC2)c(C)c1[N+](=O)[O-] | 20% | -3% | 25µM* | -8% | -11%
COc1cc(/C=C(\C#N)c2nc3ccc(C)cc3[nH]2)cc([N+](=O)[O-])c1O | 3% | ? | . | 45µM* | ?
CN(C)CCN=Cc1c(O)n(Cc2ccccc2)c(=O)c2ccccc12 | -1% | -4% | 56µM* | 7% | -12%
CCc1ccc([S+](=O)([O-])c2nnn3c2nc(NCCCOC)c2ccccc23)cc1 | . | . | . | 10%[6.33 µM] | .
COCCNC(=S)N(c1ccccc1)C(C)C | -11% | 4% | -43% | -6% | 14%
Cc1ccc(C)c(NC(=S)NCCc2c[nH]c3ccccc23)c1 | 20% | -3% | ? | ? | 7%
Cc1cc(C)nc(NCC(O)COc2ccccc2C)n1 (configuration not stated) | 8% | 0% | 45µM* | -10% | 3%
Cc1ccsc1C(=O)Nc1cccc2c1CCCC2 | . | . | . | 21% | .
CC(=O)Oc1cccc(N2C(=O)C3C(C2=O)C2C=CC3C23CC3)c1 (configuration not stated) | 10% | -2% | 45µM* | -18% | 4%
Cc1ccc(-c2nn(-c3ccccc3)cc2C=C2SC(=S)N(CCS(=O)(=O)O)C2=O)cc1 | . | 0% | . | ? | .
O=Cc1cc(Br)c2c(c1)OCCCO2 | . | . | . | 18% | .
Cn1cnc([N+](=O)[O-])c1Oc1ccc2ccccc2c1 | -14% | 9% | 50µM* | -23% | -11%
COc1ccc(-c2csc(NC(=O)CN3C(=O)NC4(CCCC4)C3=O)n2)cc1OC | . | -2% | 56µM* | -15% | -13%
Cc1ccc(NC(=O)Cn2cc(S(=O)(=O)Cc3ccc(F)cc3)c3ccccc32)cc1Cl | . | -3% | -50%[59 µM] | 10µM* | 11%
Cn1c(SCC(=O)NCc2ccc3c(c2)OCO3)nnc1-c1ccco1 | . | . | . | -3% | .
COc1ccc2ccc3c(c2c1)N=CC1(O3)N(C)c2ccccc2C1(C)C (configuration not stated) | -4% | -5% | 5.6µM* | . | 50µM*
C(=C\c1ccccc1)/CNCC1CCNCC1 | . | . | . | 8% | .
Cc1c(N=Cc2ccccn2)c(=O)n(-c2ccccc2)n1C | -23% | -4% | 71µM* | -16% | 7%
COc1ccc(C2(CNC(=O)/C=C\c3ccco3)CCCC2)cc1OC | 18µM* | -1% | 13µM* | 45µM* | 14%
O=C(NCC1Cn2cccc2CN1Cc1ccccc1)c1ccc2cc[nH]c2c1 (configuration not stated) | . | . | . | 192% | .
SMILES | Sfp inh | Glioma ERSR ind | G9a block | 12-LOX inh | VDR inh
CCOC(=O)c1ccc(-n2c(CN3CCOCC3)nc3ccc([N+](=O)[O-])cc3c2=O)cc1 | -28% | -3% | 45µM* | 0% | 0%
CCN1CCN(c2c([N+](=O)[O-])cnc3ccc(Br)cc23)CC1 | . | . | . | 2% | .
CCCc1cc(=O)oc2cc(OS(=O)(=O)c3c(C)c(C)cc(C)c3C)ccc12 | . | . | . | 7% | .
COc1ccc(CN=Cc2c(O)[nH]c3ccccc23)cc1 | 7% | 0% | -42% | -2% | -7%
Cc1oc2cc(OCC(=O)NCCCOC(C)C)ccc2c(=O)c1-c1ccccc1 | . | . | . | 0% | .
CC(C)(C)OC(=O)[C@H]1[C@H](c2ccc([N+](=O)[O-])cc2)C2(C(=O)c3ccccc3C2=O)C2c3ccccc3C=NN21 (some centres not stated) | -15% | 4% | 14µM* | -26% | -13%
CC(C)N=C1NN=C(c2ccc(Cl)c(Cl)c2)CS1 | 0% | 3% | 45µM* | ? | ?
O=C(CSc1nc2cc(Cl)ccc2s1)N1c2ccccc2Sc2ccc(C(F)(F)F)cc21 | . | . | . | -6% | .
CCOc1ccccc1NC(=O)/C=C/c1ccc(S(=O)(=O)N2CCOCC2)cc1 | . | -2% | 50µM* | 2% | 9%
O=C(Nc1ccc(-c2nc3ccccc3s2)cc1)C1CCN(C(=O)c2cccs2)CC1 | . | . | . | -9% | .
Cc1sc2ncnc(Sc3ccccc3C(=O)Nc3ccccc3Cl)c2c1C | ? | -6% | 3.5µM* | ? | -9%
Cc1ccc2c(COC(=O)[C@H](C)NC(=O)c3ccccc3)cc(=O)oc2c1 | . | . | . | -4% | .
S=c1[nH]nc(-c2ccc(Br)cc2)n1-c1ccc2c(c1)OCCO2 | 40µM* | -2% | 1.6µM* | ? | -15%
Cc1ccc(S(=O)(=O)n2ccc3c(OCCOCCSCC(NC(=O)OC(C)(C)C)C(=O)O)cccc32)cc1 (configuration not stated) | 3% | 1% | -9%[12.7 µM] | -10% | -17%
O=C(NCc1cccs1)c1ccc(CSc2nc3cccnc3n2Cc2ccccc2F)cc1 | . | -2% | 2.5µM* | ? | 14%
CCOC(=O)c1c(NC(=O)CSc2nc3ccccc3o2)sc(C)c1C | 45µM* | 3% | 11%[2.33 µM] | 2% | 4%
O=C(Nc1nc(-c2ccccn2)cs1)c1ccc([N+](=O)[O-])o1 | 16µM* | 10% | 6.3µM* | ? | -12%
NC(=O)c1c(NC(=O)c2cnccn2)sc2c1CCCC2 | 40µM* | 2% | 8.9µM* | -6% | 15%
CC(C)(O)[C@H](O)COc1c2occc2cc2ccc(=O)oc12 | 6% | -1% | 1.4µM* | 10% | 4%
O=C(Cc1csc(NC(=O)Nc2ccc(Cl)cc2)n1)NCc1ccccn1 | . | 1% | 45µM* | ? | -19%
COc1ccc(-c2csc(N3CCN(C(=O)c4ccccc4)CC3)n2)cc1 | -22% | 1% | 28µM* | 4% | -7%
CNc1ccnc(-c2c(C)noc2C)n1 | 12% | -4% | . | ? | 8%
O=C(CSc1ccccc1C(=O)O)Nc1ccc2c(c1)OCO2 | . | 1% | -5%[12.7 µM] | ? | 5%
COCCn1cnc2c1c(=O)n(CC(=O)OCCOc1ccccc1F)c(=O)n2Cc1ccccc1 | . | . | . | -8% | .
O=C(NCc1cccc(CNC(=O)Nc2ccccc2C(=O)NCCc2ccccc2)c1)Nc1ccccc1C(=O)NCCc1ccccc1 | . | . | . | 38% | .
CC(C)n1ccnc1CN1CCCC12CCN(c1ccc(C(F)(F)F)cn1)CC2 | . | . | . | 56% | .
CC(C)N=C1NN=C(c2cccs2)CS1 | -21% | -7% | 20µM* | 9% | -11%
CCOC(=O)CN1CC23C=CC(O2)C(C(=O)NCc2ccc(C)cc2)C3C1=O (configuration not stated) | 22% | -2% | 35µM* | 16% | -3%
COc1cccc(CN(CCC(=O)O)Cc2cccc(OC)c2)c1 | . | -3% | . | 18µM* | .
Cc1ccc2c(NC(=O)c3ccco3)cccc2n1 | 5% | -1% | 50µM* | -25% | -15%

Bioassay records (PubChem)
